Laboratory results taken from PubChem BioAssay AID1159580 (chemical genetic matrix, 2015).
“And” between values parts separate entries of the source, which are not always exact repeats. Equal entries are not always repeated. The campaign covered roughly 5,500 compounds. About 2,000 (36%) were called active. About 18% were inconclusive and are not listed. Cut-off read from the data, not from the text of the source: active = normalized growth mostly below about 0.91 (no sharp cut-off); inconclusive = no clear call, values can overlap the other calls; inactive = mostly above about 0.92. The list shows a part of the results.

Test: chemical genetic growth profiling, strain panel (AID 1159580);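 note: tested at 20 µM; growth read once vehicle control cultures reached saturation at 30 °C; 1 = growth at the plate median or of vehicle wells; lower values mean less growth of the strain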
Conditions: S. cerevisiae deletion strains, growth OD

Measured: normalized growth

CC1(C)C(=O)C=C[C@@]2(C)C1C[C@@H](O)[C@]1(C)C2CC[C@@]2(C)[C@H](c3ccoc3)OC(=O)[C@H]3O[C@]321 (stereo partly specified)
inactive: locus YAL021C, strain ccr4, active compounds read low 0.988 | locus YAL026C, strain drs2, active compounds read low 0.996 | locus YAL030W, strain snc1, active compounds read low 0.995 | locus YBL061C, strain skt5, active compounds read low 1 | locus YBR009C, strain hhf1, active compounds read low 1 | locus YBR021W, strain FUR4, active compounds read low 1 | locus YBR023C, strain chs3, active compounds read low 1.01 | locus YBR171W, strain sec66, active compounds read low 0.998 | locus YBR229C, strain ROT2, active compounds read low 0.939 | locus YBR231C, strain swc5, active compounds read low 1.01 | locus YBR279W, strain paf1, active compounds read low 1 | locus YCL011C, strain gbp2, active compounds read low 1.01 | locus YCL016C, strain dcc1, active compounds read low 1 | locus YCL029C, strain bik1, active compounds read low 0.969 | locus YCL061C, strain MRC1, active compounds read low 0.998 | locus YCL069W, strain vba3, active compounds read low 0.998 | locus YCR088W, strain abp1, active compounds read low 0.999 | locus YDL005C, strain med2, active compounds read low 0.999 | locus YDL035C, strain GPR1, active compounds read low 0.956 | locus YDL040C, strain nat1, active compounds read low 1 | locus YDL074C, strain BRE1, active compounds read low 0.958 | locus YDL101C, strain DUN1, active compounds read low 0.98 | locus YDL185W, strain tfp1, active compounds read low 0.954 | locus YDL192W, strain arf1, active compounds read low 0.979 | locus YDR001C, strain nth1, active compounds read low 0.985 | locus YDR069C, strain doa4, active compounds read low 1.01 | locus YDR101C, strain arx1, active compounds read low 0.97 | locus YDR137W, strain rgp1, active compounds read low 0.985 | locus YDR159W, strain sac3, active compounds read low 1.01 | locus YDR162C, strain NBP2, active compounds read low 0.949 | locus YDR195W, strain ref2 0.986 | locus YDR297W, strain sur2, active compounds read low 1 | locus YDR318W, strain mcm21, active compounds read low 0.972 | locus YDR334W, strain swr1, active compounds read low 0.995 | locus YDR335W, strain msn5, active compounds read low 0.996 | locus YDR388W, active compounds read low 0.996 | locus YDR392W, strain spt3, active compounds read low 1.01 | locus YDR502C, strain sam2, active compounds read low 1 | locus YEL003W, strain gim4, active compounds read low 1 | locus YEL037C, strain rad23, active compounds read low 0.995 | locus YEL061C, strain CIN8 (second series), active compounds read low 0.994 | locus YER015W, strain faa2, active compounds read low 0.99 | locus YER016W, strain bim1, active compounds read low 1 | locus YER110C, active compounds read low 0.968 | locus YER111C, strain swi4, active compounds read low 1 | locus YER155C, strain BEM2 (second series), active compounds read low 1 | locus YER155C, strain BEM2, active compounds read low 1.01 | locus YER167W, strain BCK2, active compounds read low 0.973 | locus YFR010W, strain ubp6, active compounds read low 0.984 | locus YGL078C, strain dbp3, active compounds read low 0.992 | locus YGL086W, strain mad1, active compounds read low 0.988 | locus YGL167C, strain pmr1, active compounds read low 1.01 | locus YGL173C, strain kem1, active compounds read low 1.01 | locus YGL227W, strain vid30, active compounds read low 1.01 | locus YGL240W, strain doc1, active compounds read low 1.01 | locus YGL248W, strain PDE1, active compounds read low 0.961 | locus YGL253W, strain hxk2, active compounds read low 1 | locus YGR135W, strain pre9, active compounds read low 1.04 | locus YGR229C, strain SMI1, active compounds read low 0.95 | locus YGR252W, strain gcn5, active compounds read low 0.965 | locus YHR013C, strain ard1, active compounds read low 1.01 | locus YHR027C, strain rpn1, active compounds read low 0.986 | locus YHR030C, strain SLT2, active compounds read low 0.966 | locus YHR079C, strain IRE1 (second series), active compounds read low 0.99 | locus YHR079C, strain IRE1, active compounds read low 0.936 | locus YHR094C, strain hxt1, active compounds read low 0.978 | locus YHR129C, strain ARP1, active compounds read low 0.987 | locus YHR142W, strain chs7, active compounds read low 1.01 | locus YHR200W, strain rpn10, active compounds read low 0.976 | locus YIL066C, strain RNR3, active compounds read low 0.94 | locus YIL073C, strain SPO22, active compounds read low 0.928 | locus YIL125W, strain kgd1, active compounds read low 0.985 | locus YIR030C, strain dcg1, active compounds read low 0.992 | locus YJL092W, strain hpr5, active compounds read low 0.999 | locus YJL095W, strain BCK1 (second series), active compounds read low 1 | locus YJL095W, strain BCK1, active compounds read low 1.01 and 0.956 | locus YJL115W, strain asf1, active compounds read low 0.997 | locus YJL129C, strain trk1, active compounds read low 0.991 | locus YJL134W, strain LCB3, active compounds read low 0.98 | locus YJL154C, strain vps35, active compounds read low 0.992 | locus YJL164C, strain tpk1, active compounds read low 1 | locus YJL166W, strain qcr8, active compounds read low 1.01 | locus YJL168C, strain set2, active compounds read low 0.998 | locus YJL187C, strain SWE1 (second series), active compounds read low 1 | locus YJL187C, strain SWE1, active compounds read low 1.02 | locus YJR043C, strain POL32, active compounds read low 0.937
